# Test results reported in article PMC7862700, “An all-to-all approach to the identification of sequence-specific readers for epigenetic DNA modifications on cytosine”.
# Columns and labels:
# Assay in all cases: DAPPL (digital affinity profiling via proximity ligation, sequencing); 10 mM Tris-HCl pH 7.5, 50 mM NaCl, 1 mM DTT, 4% glycerol, room temperature, 30 min; GST-TFs on glutathione beads, 16-mer random dsDNA library, 0.1% formaldehyde crosslink after washing; high values mean tight binding
# FEV = biological target: T1, FEV (Homo sapiens, UniProt Q99581 1-238); conditions: protein: recombinant; tags: N-terminal GST; dsDNA, one strand shown
# T1 sequence: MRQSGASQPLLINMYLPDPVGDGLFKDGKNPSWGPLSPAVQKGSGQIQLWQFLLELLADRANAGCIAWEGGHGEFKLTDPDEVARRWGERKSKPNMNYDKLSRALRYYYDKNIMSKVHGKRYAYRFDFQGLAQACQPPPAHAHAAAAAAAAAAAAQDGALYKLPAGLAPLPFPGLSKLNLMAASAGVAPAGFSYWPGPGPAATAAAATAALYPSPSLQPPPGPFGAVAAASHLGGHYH
# Procedure, shortened: (§1)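 A tag-only sample was pooled with DNA-barcoded human transcription factors that had been expressed in yeast as GST fusions and captured on glutathione beads. The pools were incubated for 30 min at room temperature with 200 nmole of a random double-stranded 16-mer DNA library in Tris/NaCl/DTT/glycerol buffer, then washed, crosslinked with 0.1% formaldehyde, proximity-ligated (BsaI/T4 ligase, 1 h, 37 °C), PCR-amplified and sequenced on an Illumina NextSeq500. Binding signal is each hexamer's read frequency for a factor divided by its frequency for the tag-only sample.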
# ETV5 = ETV5 (Homo sapiens, UniProt P41161 1-510); conditions: protein: recombinant; tags: N-terminal GST; dsDNA, one strand shown
# Procedure, shortened: as §1
# HSF1 = HSF1 (Homo sapiens, UniProt Q00613 1-529); conditions: protein: recombinant; tags: N-terminal GST; chain copies: 3; dsDNA, one strand shown
# Procedure, shortened: as §1
# SPIC = biological target: T2, SPIC (Homo sapiens, UniProt Q8N5J4 1-248); conditions: protein: recombinant; tags: N-terminal GST; dsDNA, one strand shown
# T2 sequence: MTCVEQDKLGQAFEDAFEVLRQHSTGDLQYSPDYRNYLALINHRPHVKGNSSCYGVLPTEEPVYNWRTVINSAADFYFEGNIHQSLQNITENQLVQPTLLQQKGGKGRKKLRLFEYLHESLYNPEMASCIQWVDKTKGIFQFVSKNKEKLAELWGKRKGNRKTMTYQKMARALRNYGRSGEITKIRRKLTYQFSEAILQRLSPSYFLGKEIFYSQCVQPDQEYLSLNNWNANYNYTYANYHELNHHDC
# Procedure, shortened: as §1
# ELF4 = ELF4 (Homo sapiens, UniProt Q99607 1-663); conditions: protein: recombinant; tags: N-terminal GST; dsDNA, one strand shown
# Procedure, shortened: as §1
# ELK4 = biological target: T3, ELK4 (Homo sapiens, UniProt P28324-2 1-405); conditions: protein: recombinant; tags: N-terminal GST; dsDNA, one strand shown
# T3 sequence: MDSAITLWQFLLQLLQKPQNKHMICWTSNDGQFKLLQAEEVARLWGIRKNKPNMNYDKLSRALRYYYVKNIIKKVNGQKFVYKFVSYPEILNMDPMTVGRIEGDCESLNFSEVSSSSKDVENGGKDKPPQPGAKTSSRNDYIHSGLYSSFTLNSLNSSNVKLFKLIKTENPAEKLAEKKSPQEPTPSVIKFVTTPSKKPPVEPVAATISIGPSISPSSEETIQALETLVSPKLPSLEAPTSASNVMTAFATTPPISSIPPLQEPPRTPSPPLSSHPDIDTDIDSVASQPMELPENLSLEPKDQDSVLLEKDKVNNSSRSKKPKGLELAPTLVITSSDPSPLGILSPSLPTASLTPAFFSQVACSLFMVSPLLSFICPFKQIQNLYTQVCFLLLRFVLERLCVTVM
# Procedure, shortened: as §1
# ETV2 = biological target: T4, ETV2 (Homo sapiens, UniProt O00321 1-342); conditions: protein: recombinant; tags: N-terminal GST; dsDNA, one strand shown
# T4 sequence: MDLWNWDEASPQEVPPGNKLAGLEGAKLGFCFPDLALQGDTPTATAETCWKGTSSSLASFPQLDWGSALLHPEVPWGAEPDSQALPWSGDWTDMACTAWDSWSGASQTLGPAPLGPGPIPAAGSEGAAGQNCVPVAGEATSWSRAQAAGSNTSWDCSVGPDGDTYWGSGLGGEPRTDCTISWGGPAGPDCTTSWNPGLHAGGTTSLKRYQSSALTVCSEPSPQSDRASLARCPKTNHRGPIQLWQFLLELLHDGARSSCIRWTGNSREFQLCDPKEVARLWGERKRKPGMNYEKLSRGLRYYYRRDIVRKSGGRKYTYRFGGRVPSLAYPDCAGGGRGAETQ
# Procedure, shortened: as §1
# ELF3 = biological target: T5, ELF3 (Homo sapiens, UniProt P78545 1-371); conditions: protein: recombinant; tags: N-terminal GST; dsDNA, one strand shown
# T5 sequence: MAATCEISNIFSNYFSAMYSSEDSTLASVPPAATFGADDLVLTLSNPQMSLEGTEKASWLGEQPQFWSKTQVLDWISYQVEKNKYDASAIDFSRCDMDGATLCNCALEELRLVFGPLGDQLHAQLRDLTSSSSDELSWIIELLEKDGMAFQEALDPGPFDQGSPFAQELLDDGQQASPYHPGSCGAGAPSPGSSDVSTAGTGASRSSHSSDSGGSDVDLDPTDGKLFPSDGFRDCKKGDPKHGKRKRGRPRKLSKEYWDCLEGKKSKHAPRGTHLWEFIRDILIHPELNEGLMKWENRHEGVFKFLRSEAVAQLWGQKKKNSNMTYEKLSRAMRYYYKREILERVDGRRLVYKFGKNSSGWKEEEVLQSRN
# Procedure, shortened: as §1
# CRX = CRX (Homo sapiens, UniProt O43186 1-299); conditions: protein: recombinant; tags: N-terminal GST; dsDNA, one strand shown
# Procedure, shortened: as §1
# ETV1 = ETV1 (Homo sapiens, UniProt P50549 1-477); conditions: protein: recombinant; tags: N-terminal GST; dsDNA, one strand shown
# Procedure, shortened: as §1
# ERF = biological target: T6, ERF (Homo sapiens, UniProt P50548 1-548); conditions: protein: recombinant; tags: N-terminal GST; dsDNA, one strand shown
# T6 sequence: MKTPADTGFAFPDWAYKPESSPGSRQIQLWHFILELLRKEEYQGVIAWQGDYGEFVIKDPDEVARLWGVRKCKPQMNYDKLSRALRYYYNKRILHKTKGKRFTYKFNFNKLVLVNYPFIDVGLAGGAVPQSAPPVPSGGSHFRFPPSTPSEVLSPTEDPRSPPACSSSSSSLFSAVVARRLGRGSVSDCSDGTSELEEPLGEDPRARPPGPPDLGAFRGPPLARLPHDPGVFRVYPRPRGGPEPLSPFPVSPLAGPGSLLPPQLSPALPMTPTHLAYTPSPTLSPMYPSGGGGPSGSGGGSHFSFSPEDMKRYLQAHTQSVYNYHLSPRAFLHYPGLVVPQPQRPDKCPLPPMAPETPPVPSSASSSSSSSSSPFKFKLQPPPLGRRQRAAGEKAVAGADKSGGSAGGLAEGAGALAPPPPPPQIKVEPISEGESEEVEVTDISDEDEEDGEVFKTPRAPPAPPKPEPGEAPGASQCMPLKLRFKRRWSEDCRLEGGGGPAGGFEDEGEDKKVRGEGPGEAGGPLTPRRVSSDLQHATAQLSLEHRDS
# Procedure, shortened: as §1
# ETV3L = biological target: T7, ETV3L (Homo sapiens, UniProt Q6ZN32 1-361); conditions: protein: recombinant; tags: N-terminal GST; dsDNA, one strand shown
# T7 sequence: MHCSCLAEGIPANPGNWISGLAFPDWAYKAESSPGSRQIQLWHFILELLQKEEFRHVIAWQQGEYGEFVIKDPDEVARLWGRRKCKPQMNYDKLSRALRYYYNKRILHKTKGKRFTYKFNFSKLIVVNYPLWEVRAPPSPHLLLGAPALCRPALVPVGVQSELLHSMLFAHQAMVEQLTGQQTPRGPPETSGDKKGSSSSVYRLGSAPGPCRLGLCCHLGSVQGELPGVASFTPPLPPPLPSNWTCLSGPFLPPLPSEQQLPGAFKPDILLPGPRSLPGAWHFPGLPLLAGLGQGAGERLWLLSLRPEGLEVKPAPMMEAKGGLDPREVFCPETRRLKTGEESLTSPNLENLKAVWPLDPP
# Procedure, shortened: as §1
# ETS2 = biological target: T8, ETS2 (Homo sapiens, UniProt P15036 1-469); conditions: protein: recombinant; tags: N-terminal GST; dsDNA, one strand shown
# T8 sequence: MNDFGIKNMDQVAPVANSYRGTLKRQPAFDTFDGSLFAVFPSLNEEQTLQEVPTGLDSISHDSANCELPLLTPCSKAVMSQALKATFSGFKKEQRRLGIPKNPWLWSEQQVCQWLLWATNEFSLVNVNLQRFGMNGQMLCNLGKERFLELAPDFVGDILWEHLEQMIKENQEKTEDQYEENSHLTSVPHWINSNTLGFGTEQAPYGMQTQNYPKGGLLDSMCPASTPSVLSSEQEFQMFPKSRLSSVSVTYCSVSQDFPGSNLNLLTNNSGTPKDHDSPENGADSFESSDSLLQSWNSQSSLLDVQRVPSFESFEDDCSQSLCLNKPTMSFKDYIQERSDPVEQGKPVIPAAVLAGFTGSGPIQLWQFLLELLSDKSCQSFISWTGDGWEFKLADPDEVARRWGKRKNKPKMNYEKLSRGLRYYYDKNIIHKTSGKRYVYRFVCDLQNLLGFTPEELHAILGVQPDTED
# Procedure, shortened: as §1
# SPDEF = biological target: T9, SPDEF (Homo sapiens, UniProt O95238 1-335); conditions: protein: recombinant; tags: N-terminal GST; dsDNA, one strand shown
# T9 sequence: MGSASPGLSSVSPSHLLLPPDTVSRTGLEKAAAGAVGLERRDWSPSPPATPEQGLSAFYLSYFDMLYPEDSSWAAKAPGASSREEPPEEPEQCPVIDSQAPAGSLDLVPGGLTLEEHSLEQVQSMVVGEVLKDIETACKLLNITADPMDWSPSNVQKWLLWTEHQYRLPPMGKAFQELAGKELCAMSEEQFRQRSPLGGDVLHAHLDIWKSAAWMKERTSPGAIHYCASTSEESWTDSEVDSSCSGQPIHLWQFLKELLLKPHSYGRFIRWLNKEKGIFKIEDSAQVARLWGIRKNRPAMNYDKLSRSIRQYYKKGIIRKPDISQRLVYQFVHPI
# Procedure, shortened: as §1
# ETV7 = biological target: T10, ETV7 (Homo sapiens, UniProt Q9Y603 1-341); conditions: protein: recombinant; tags: N-terminal GST; dsDNA, one strand shown
# T10 sequence: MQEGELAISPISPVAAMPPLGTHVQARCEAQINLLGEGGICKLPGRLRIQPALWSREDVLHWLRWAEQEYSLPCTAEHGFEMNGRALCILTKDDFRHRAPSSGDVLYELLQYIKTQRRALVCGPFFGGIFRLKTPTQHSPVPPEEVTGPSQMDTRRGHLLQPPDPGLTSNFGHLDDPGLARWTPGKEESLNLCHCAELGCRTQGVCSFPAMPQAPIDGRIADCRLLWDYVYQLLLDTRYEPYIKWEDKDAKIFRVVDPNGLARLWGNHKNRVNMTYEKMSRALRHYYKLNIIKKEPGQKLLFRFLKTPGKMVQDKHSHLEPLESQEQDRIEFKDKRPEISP
# Procedure, shortened: as §1
# ELF5 = biological target: T11, ELF5 (Homo sapiens, UniProt Q9UKW6-2 1-255); conditions: protein: recombinant; tags: N-terminal GST; dsDNA, one strand shown
# T11 sequence: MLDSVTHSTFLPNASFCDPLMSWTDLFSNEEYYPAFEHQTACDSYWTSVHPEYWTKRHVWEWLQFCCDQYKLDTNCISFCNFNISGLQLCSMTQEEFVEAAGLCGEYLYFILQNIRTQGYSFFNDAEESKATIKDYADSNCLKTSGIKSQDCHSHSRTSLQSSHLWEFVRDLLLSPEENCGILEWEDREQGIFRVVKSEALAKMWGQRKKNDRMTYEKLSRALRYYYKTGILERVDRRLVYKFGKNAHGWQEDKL
# Procedure, shortened: as §1
# ETV3 = biological target: T12, ETV3 (Homo sapiens, UniProt P41162-2 1-143); conditions: protein: recombinant; tags: N-terminal GST; dsDNA, one strand shown
# T12 sequence: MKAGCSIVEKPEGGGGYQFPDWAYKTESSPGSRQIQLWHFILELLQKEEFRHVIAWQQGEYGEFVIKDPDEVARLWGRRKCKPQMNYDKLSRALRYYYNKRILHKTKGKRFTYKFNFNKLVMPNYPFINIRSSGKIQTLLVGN
# Procedure, shortened: as §1
# ETV6 = ETV6 (Homo sapiens, UniProt P41212 1-452); conditions: protein: recombinant; tags: N-terminal GST; dsDNA, one strand shown
# Procedure, shortened: as §1
# Sequence of ETV6 (P41212 whole entry): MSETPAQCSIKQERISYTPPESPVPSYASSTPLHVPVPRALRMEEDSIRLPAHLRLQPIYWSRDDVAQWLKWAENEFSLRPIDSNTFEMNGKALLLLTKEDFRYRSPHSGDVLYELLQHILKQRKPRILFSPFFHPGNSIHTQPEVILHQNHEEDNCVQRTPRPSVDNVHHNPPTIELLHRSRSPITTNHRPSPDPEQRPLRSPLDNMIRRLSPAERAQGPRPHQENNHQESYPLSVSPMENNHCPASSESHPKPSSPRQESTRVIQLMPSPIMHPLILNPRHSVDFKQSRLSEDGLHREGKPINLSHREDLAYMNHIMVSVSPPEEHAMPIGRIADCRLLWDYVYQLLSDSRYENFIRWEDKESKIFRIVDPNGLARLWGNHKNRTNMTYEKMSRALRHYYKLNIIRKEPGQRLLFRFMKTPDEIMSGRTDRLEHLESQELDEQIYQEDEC
# Sequence of ETV1 (P50549 whole entry): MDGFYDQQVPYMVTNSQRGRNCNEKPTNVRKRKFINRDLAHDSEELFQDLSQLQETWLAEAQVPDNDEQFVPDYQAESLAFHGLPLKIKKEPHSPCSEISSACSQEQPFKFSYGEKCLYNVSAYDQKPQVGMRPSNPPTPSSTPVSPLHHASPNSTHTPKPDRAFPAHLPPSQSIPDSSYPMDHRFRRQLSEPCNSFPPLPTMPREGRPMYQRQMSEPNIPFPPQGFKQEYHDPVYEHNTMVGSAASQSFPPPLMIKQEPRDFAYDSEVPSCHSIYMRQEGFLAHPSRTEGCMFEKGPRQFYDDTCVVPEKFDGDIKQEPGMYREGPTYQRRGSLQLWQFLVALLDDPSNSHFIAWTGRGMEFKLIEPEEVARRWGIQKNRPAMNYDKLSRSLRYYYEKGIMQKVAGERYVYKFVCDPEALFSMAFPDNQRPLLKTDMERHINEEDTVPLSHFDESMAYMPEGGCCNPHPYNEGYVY
# Sequence of ELF4 (Q99607 whole entry): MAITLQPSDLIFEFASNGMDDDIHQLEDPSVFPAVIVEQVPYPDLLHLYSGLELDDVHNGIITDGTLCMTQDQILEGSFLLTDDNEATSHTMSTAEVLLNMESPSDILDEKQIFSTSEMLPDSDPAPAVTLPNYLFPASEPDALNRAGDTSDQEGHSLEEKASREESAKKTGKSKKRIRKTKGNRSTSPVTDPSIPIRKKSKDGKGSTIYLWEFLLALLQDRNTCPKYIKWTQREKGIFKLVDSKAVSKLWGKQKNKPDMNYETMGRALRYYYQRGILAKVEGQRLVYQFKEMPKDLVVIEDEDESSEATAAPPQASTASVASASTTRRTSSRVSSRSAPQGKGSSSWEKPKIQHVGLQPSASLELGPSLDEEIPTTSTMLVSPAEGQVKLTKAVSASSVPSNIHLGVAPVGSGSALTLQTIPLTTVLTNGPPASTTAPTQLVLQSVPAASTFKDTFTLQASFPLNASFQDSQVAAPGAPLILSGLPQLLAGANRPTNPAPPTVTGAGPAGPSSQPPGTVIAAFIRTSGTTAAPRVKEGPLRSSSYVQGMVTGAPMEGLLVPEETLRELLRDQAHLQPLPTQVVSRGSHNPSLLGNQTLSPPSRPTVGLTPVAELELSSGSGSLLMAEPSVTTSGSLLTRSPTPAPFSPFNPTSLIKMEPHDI
# Sequence of CRX (O43186 whole entry): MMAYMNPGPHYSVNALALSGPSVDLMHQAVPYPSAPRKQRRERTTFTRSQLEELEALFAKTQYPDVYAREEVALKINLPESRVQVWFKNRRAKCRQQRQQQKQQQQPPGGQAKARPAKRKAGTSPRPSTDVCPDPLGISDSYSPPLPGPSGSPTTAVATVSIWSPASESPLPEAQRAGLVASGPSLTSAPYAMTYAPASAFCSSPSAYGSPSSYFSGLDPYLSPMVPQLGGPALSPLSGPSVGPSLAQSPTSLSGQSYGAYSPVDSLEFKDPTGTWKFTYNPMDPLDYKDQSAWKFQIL
# Sequence of ETV5 (P41161 whole entry): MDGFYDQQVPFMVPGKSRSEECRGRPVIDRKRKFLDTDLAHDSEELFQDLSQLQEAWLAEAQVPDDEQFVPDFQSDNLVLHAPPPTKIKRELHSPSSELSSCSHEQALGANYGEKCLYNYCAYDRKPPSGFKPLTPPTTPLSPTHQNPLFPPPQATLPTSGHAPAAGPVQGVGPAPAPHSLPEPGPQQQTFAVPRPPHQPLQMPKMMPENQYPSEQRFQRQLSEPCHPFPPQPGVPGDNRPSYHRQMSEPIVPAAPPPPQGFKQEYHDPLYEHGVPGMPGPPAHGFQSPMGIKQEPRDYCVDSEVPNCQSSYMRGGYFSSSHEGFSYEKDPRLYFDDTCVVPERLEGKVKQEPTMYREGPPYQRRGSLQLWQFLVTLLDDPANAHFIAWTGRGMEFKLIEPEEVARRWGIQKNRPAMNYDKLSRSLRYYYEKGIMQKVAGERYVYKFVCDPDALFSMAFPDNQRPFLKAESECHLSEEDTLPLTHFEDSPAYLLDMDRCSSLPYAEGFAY
# Sequence of HSF1 (Q00613 whole entry): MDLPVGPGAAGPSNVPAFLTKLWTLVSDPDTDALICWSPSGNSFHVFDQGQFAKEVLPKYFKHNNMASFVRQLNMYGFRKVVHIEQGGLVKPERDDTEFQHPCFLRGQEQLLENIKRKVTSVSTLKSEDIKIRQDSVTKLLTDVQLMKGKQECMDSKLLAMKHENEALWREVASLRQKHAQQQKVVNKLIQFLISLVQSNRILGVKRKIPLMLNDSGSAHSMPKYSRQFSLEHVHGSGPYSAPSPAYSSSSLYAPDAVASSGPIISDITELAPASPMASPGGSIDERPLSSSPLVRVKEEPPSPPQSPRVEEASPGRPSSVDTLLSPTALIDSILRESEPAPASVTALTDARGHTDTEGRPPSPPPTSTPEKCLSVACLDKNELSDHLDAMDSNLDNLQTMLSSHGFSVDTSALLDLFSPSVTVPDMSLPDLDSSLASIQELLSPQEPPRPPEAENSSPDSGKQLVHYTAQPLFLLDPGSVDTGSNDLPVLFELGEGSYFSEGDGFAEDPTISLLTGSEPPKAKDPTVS
sequence,measurement,setting,value
ACACTA,binding signal,FEV,"1.14 fold enrichment (6-mer frequency, TF over GST control)"
same,binding signal,ETV5,"1.14 fold enrichment (6-mer frequency, TF over GST control)"
same,binding signal,HSF1,"1.12 fold enrichment (6-mer frequency, TF over GST control)"
same,binding signal,SPIC,"1.14 fold enrichment (6-mer frequency, TF over GST control)"
same,binding signal,ELF4,"1.13 fold enrichment (6-mer frequency, TF over GST control)"
same,binding signal,ELK4,"1.16 fold enrichment (6-mer frequency, TF over GST control)"
same,binding signal,ETV2,"1.1 fold enrichment (6-mer frequency, TF over GST control)"
same,binding signal,ELF3,"1.19 fold enrichment (6-mer frequency, TF over GST control)"
same,binding signal,CRX,"1.11 fold enrichment (6-mer frequency, TF over GST control)"
same,binding signal,ETV1,"1.03 fold enrichment (6-mer frequency, TF over GST control)"
same,binding signal,ERF,"1.15 fold enrichment (6-mer frequency, TF over GST control)"
same,binding signal,ETV3L,"1.18 fold enrichment (6-mer frequency, TF over GST control)"
same,binding signal,ETS2,"1.1 fold enrichment (6-mer frequency, TF over GST control)"
same,binding signal,SPDEF,"1.09 fold enrichment (6-mer frequency, TF over GST control)"
same,binding signal,ETV7,"1.15 fold enrichment (6-mer frequency, TF over GST control)"
same,binding signal,ELF5,"1.09 fold enrichment (6-mer frequency, TF over GST control)"
same,binding signal,ETV3,"1.12 fold enrichment (6-mer frequency, TF over GST control)"
same,binding signal,ETV6,"1.21 fold enrichment (6-mer frequency, TF over GST control)"
